Records with an inconclusive call do not appear. A call without a number means that no potency is given here. Activity calls are given as the source filed them. Calls follow the shape of the dose curve; as a rule, active = well fitted inhibition curve with a large enough effect; inconclusive = small, poorly fitted or top-dose-only effect; inactive = no such curve, though single readings can be large or run the other way.
Each compound was assayed on Zika virus NS2B-NS3 protease (unlinked complex) (assay: Primary screen GU Rhodamine qHTS for Zika virus inhibitors: Unlinked NS2B-NS3 protease assay (AID 1347159; also: nearly all actives have a fitted effect of over 60% in size)). Conditions: Recombinant ZIKV NS2B-NS3 protease, Rhodamine110 substrate fluorescence; series mostly up to 107 µM.
From the text: Avindra Nath, Ph.D., National Institute of Neurological Disorders and Stroke (NINDS), Bethesda, MD
Radhakrishnan Padmanabhan, Ph.D., Georgetown University (GU), Washington D.C.
Zika Virus causes congenital defects, including microcephaly and is associated with Guillain-Barre syndrome, eningoencephalitis and myelitis in infected adult. […] Using a target-based approach, we hope to establish a screening paradigm to uncover novel, cell-active NS2B-NS3 protease (Zika Virus) specific inhibitors from NCATS' collection of small molecules using qHTS.
Four assay panel was created to identify potential Zika Virus inhibitors. Namely, (1) GU unlinked NS2B-NS3 AMC tagged protease qHTS, (2) GU unlinked NS2B-NS3 Rhodamine tagged protease qHTS, (3) NINDS linked NS2B-NS3 AMC tagged protease qHTS, (4) NINDS linked NS2B-NS3 Rhodamine tagged protease qHTS. Active compounds were re-acquired and re-screened to confirm inhibition. Inhibitors were further screened against various confirmatory and counterscreens in dose response format.
Early Translation Branch (ETB)
National Center for Advancing Translational Sciences (NCATS), Rockville, MD
National Institute of Health (NIH), Bethesda, Maryland
Padmanabhan lab provided the NS2B hydrophilic domain and NS3 protease domain in a noncovalent complex used for the unlinked assay. Control compound aprotinin is obtained from Thermo Scientific (#78432; Waltham, Massachusetts). Rhodamine110 substrate ([N-Cbz]-Nle-Lys-Arg-Arg-Rhod110-Arg-Arg-Lys-Nle-[N-Cbz]) was purchased from either Genscript or Bachem.
1536-well Protease (Rhodamine110 Substrate) Assay:
Briefly, 3 microL of enzyme (25 nM final concentration), in assay buffer (10 mM Tris-HCl pH 8.0 with 0.01% Tween 20) were dispensed into a 1,536-well solid-bottom black plate (Greiner Bio One, Monroe, NC). Twenty-three nL of compounds (final concentration range 7.28 nM to 114 microM) or control Aprotinin (final concentration range 3.47 nM to 114 microM) were transferred via Wako Pin-tool (Wako Automation, Richmond, VA). Samples were incubated (room temperature, protected from light) for 15 minutes followed by a 1 microL Rhodamine110 substrate addition (1.5 microM final concentration). Plates were then immediately read on a ViewLux High-throughput CCD imager (PerkinElmer, Waltham, MA) equipped with FITC fluorescence optics (480(20) nm excitation, 540(25) nm emission), then incubated (room temperature, protected from light) for 15 minutes (~15% conversion). The change in fluorescence intensity over the 15-minute reaction period was normalized against no-inhibitor and no-enzyme controls and the resulting percent inhibition data were fitted to a 4-parameter Hill equation. Aprotinin was used as intraplate control.
Potency is read from the fitted curve at half-maximal effect.

SMILES | Potency
COc1cccc(N2CCN(C3=Nc4c(F)cccc4[C@H](CC(=O)O)N3c3cc(C(F)(F)F)ccc3OC)CC2)c1 | 25.1 µM (active)
Cc1nc(Nc2ccc(F)cc2)nc(N2CCc3ccccc3C2C)c1C (stereo not given) | inactive
C=CC(=O)N1CC(N2CCN(C(=O)CNc3cc(C4CC4)c(Cl)cc3O)CC2)C1 | inactive
C/C=C(\C)C(=O)OC1C(C)C2(O)C(C=C(CO)CC3(O)C(=O)C(C)=CC32)C2C(C)(C)C12OC(=O)C(C)C (stereo not given) | inactive
O=C(c1ccc(F)cc1)N1CCCC(c2nc(-c3ccc(F)cc3)no2)C1 (stereo not given) | inactive
COc1cc(/C=C/C(=O)NCCn2c(C(F)(F)F)cc3ccccc32)cc(OC)c1OC | inactive
C=C1CC[C@@H]2[C@](C)(CO)[C@H](O)CC[C@@]2(C)[C@@H]1C/C=C1/C(=O)OCC1O (stereo not given in full) | inactive
CCOc1cccc(NC(=O)c2ccc(N3CCCC3)c(C(F)(F)F)c2)c1 | inactive
COc1ccc([C@H]2OC[C@H]3O[C@@H](O[C@H]4[C@@H]2NC[C@@H]4O)[C@H](O)[C@H]3O)cc1 | inactive
O=C(O)CSc1cc(NS(=O)(=O)c2ccc(Br)cc2)c2ccccc2c1O | 3.16 µM (active)
CC1(C)CCC(C)(C)c2cc(C#Cc3ccc(C(=O)O)cc3)ccc21 | 1.58 µM (active)
O=c1nc(-c2ccccn2)sc2ccccc12 | inactive
CC(C)(C)Sc1c(CC(C)(C)C(=O)O)n(Cc2ccc(Cl)cc2)c2ccc(OCc3ccc4ccccc4n3)cc12 | 2.82 µM (active)
C=C1C(=O)OC2CC(C)C(CCC(C)=O)=CCC12 (stereo not given) | inactive
COc1cc(OC)c2c(=O)[nH]c(-c3cc(C)c(OCCO)c(C)c3)nc2c1 | inactive
Cc1cc(Nc2nc(-c3ccccc3)nc3ccccc23)n[nH]1 | inactive
NC(=O)c1cccc2[nH]c(-c3ccc(C4CCCN4)cc3F)nc12 (stereo not given) | inactive
COc1cc2c(c(OC)c1CC=C(C)C)C[C@H](c1ccc(O)c(CC=C(C)C)c1O)CO2 | 17.8 µM (active)
CC(=O)OC/C(=C/C(=O)O)CC[C@@H]1C(C=O)=CC[C@@H]2C(C)(C)CCC[C@@]12C | 10 µM (active)
Cc1ccc(-c2ncc[nH]2)cc1NC(=O)c1ccc(OCc2ccccn2)cc1 | inactive

SMILES | Potency
CC(C)NC(=O)COc1cccc(-c2nc(Nc3ccc4[nH]ncc4c3)c3ccccc3n2)c1 | inactive
C[C@@H]1CCCN1CCc1cc2cc(-c3ccc(C#N)cc3)ccc2o1 | inactive
COc1cc(C(C)C)c(Oc2cnc(N)nc2N)cc1I | inactive
CCN1CCN(Cc2ccc(NC(=O)c3ccc(C)c(Oc4ccnc5[nH]ccc45)c3)cc2C(F)(F)F)CC1 | inactive
Cc1nc(C#Cc2ccnc(Cl)c2)c(C)n1-c1ccc(F)cc1 | inactive
CC1(C(=O)Nc2ccc(F)nc2)CCCN1c1nc(Nc2cc(C3CC3)[nH]n2)c2cccn2n1 (stereo not given) | inactive
CCC(CC)Nc1nc(C)c(-c2ccc(OC(F)(F)F)cc2OC)nc1OC | inactive
COc1ccc(C2Oc3c(OC)cc(CCCO)cc3C2COC2OC(CO)C(O)C(O)C2O)cc1OC (stereo not given) | inactive
C=C[C@@]12COC(=O)C(=C)[C@@H]1[C@@H](O)[C@H](C(=C)C(=O)OC)[C@@H](O)C2 | inactive
COC1CC(=O)C23C(=O)NC(CC(C)C)C2C(C)C(C)=CC3/C=C(\C)CCCC1O (stereo not given) | inactive
C1=C/COCc2cc(ccc2OCCN2CCCC2)Nc2nccc(n2)-c2cccc(c2)COC/1 | inactive
CC(C)c1cc(-c2ccc(F)c3ccccc23)nc(N)n1 | inactive
COc1ccncc1C(=O)NC(=O)Nc1ccc(-c2ccccc2)c(C(F)(F)F)c1 | inactive
C=C1CCC2C(C)(C)CCCC2(C)C1CC/C(C)=C\CO (stereo not given) | 17.8 µM (active)
C=CC(=O)N1CCC(Oc2cc3c(Nc4ccc(Cl)c(Cl)c4F)ncnc3cc2OC)CC1 | inactive
Nc1nc(Cl)nc2c1ncn2C1OC(CO)C(O)C1F (stereo not given) | inactive
Cc1cc(OCCCS(C)(=O)=O)cc(C)c1-c1cccc(COc2ccc3c(c2)OCC3CC(=O)O)c1 (stereo not given) | 12.6 µM (active)
Cc1cn(CCN2CCN(c3ccccc3-c3cc(C#N)cc(C(=O)NCCCN4CCCC4)c3)CC2)c2ccccc12 | inactive
CCCOc1ccc(CCc2nc3cc(-c4c(C)noc4C)ccc3n2CCN2CCOCC2)cc1 | inactive
COc1ccc2nccc(C(=O)CC[C@@H]3CCN(CC#Cc4cc(F)cc(F)c4F)C[C@@H]3C(=O)O)c2c1 | 25.1 µM (active)
